Experimental data from PubChem BioAssay AID1159580 (chemical genetic matrix, 2015).
Screen size: about 5,500 compounds; about 2,000 (36%) were called active. About 18% were inconclusive and are not listed. Cut-off read from the data, not from the text of the source: active = normalized growth mostly below about 0.91 (no sharp cut-off); inconclusive = no clear call, values can overlap the other calls; inactive = mostly above about 0.92. The list shows a part of the results.

Assay: chemical genetic growth profiling, strain panel (AID 1159580);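 note: tested at 20 µM; growth read once vehicle control cultures reached saturation at 30 °C; 1 = growth at the plate median or of vehicle wells; lower values mean less growth of the strain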
Conditions: S. cerevisiae deletion strains, growth OD

Measured: normalized growth

CN(C)[C@@H]1C(=O)C(C(=O)NCN2CCCC2)=C(O)[C@@]2(O)C(=O)C3=C(O)c4c(O)cccc4[C@@](C)(O)[C@H]3C[C@@H]12
inactive: locus YAL021C, strain ccr4, active compounds read low 0.935 | locus YAL026C, strain drs2, active compounds read low 0.976 | locus YAL030W, strain snc1, active compounds read low 0.994 | locus YBL061C, strain skt5, active compounds read low 0.999 | locus YBR009C, strain hhf1, active compounds read low 0.965 | locus YBR023C, strain chs3, active compounds read low 0.992 | locus YBR171W, strain sec66, active compounds read low 1.02 | locus YBR231C, strain swc5, active compounds read low 0.974 | locus YBR279W, strain paf1, active compounds read low 1 | locus YCL011C, strain gbp2, active compounds read low 0.94 | locus YCL016C, strain dcc1, active compounds read low 0.997 | locus YCL061C, strain MRC1, active compounds read low 0.997 | locus YCL069W, strain vba3, active compounds read low 1.02 | locus YCR088W, strain abp1, active compounds read low 1.01 | locus YDL005C, strain med2, active compounds read low 1.04 | locus YDL040C, strain nat1, active compounds read low 1.02 | locus YDR001C, strain nth1, active compounds read low 1.01 | locus YDR069C, strain doa4, active compounds read low 0.942 | locus YDR137W, strain rgp1, active compounds read low 0.922 | locus YDR159W, strain sac3, active compounds read low 1.04 | locus YDR195W, strain ref2 1.11 | locus YDR297W, strain sur2, active compounds read low 0.985 | locus YDR334W, strain swr1, active compounds read low 0.994 | locus YDR335W, strain msn5, active compounds read low 1 | locus YDR392W, strain spt3, active compounds read low 0.908 | locus YEL037C, strain rad23, active compounds read low 1 | locus YEL061C, strain CIN8 (second series), active compounds read low 1.01 | locus YER015W, strain faa2, active compounds read low 0.99 | locus YER016W, strain bim1, active compounds read low 1.02 | locus YER111C, strain swi4, active compounds read low 1.01 | locus YER155C, strain BEM2 (second series), active compounds read low 0.926 | locus YFR010W, strain ubp6, active compounds read low 0.985 | locus YGL167C, strain pmr1, active compounds read low 1 | locus YGL173C, strain kem1, active compounds read low 1.01 | locus YGL227W, strain vid30, active compounds read low 1.03 | locus YGL240W, strain doc1, active compounds read low 0.987 | locus YGL253W, strain hxk2, active compounds read low 1.01 | locus YHR013C, strain ard1, active compounds read low 1 | locus YHR027C, strain rpn1, active compounds read low 0.995 | locus YHR030C, strain SLT2, active compounds read low 1.03 | locus YHR079C, strain IRE1, active compounds read low 1.01 | locus YHR142W, strain chs7, active compounds read low 1 | locus YJL092W, strain hpr5, active compounds read low 1.01 | locus YJL095W, strain BCK1 (second series), active compounds read low 0.994 | locus YJL095W, strain BCK1, active compounds read low 0.992 | locus YJL115W, strain asf1, active compounds read low 1.01 | locus YJL129C, strain trk1, active compounds read low 1.03 | locus YJL154C, strain vps35, active compounds read low 1.02 | locus YJL164C, strain tpk1, active compounds read low 0.937 | locus YJL166W, strain qcr8, active compounds read low 0.944 | locus YJL187C, strain SWE1, active compounds read low 0.994 | locus YJR066W, strain TOR1, active compounds read low 0.965 | locus YKL160W, strain elf1, active compounds read low 1 | locus YKR026C, strain gcn3, active compounds read low 1 | locus YKR091W, strain srl3, active compounds read low 1.02 | locus YLL001W, strain dnm1, active compounds read low 1.02 | locus YLL026W, active compounds read low 1 | locus YLL041C, strain sdh2, active compounds read low 1.01 | locus YLR027C, strain aat2, active compounds read low 0.984 | locus YLR113W, strain HOG1, active compounds read low 0.959 | locus YLR258W, strain gsy2, active compounds read low 0.967 | locus YLR262C, strain YPT6 (second series), active compounds read low 0.945 | locus YLR320W, strain mms22, active compounds read low 0.97 | locus YLR342W, strain FKS1, active compounds read low 1 | locus YLR370C, strain arc18, active compounds read low 1 | locus YLR384C, strain iki3, active compounds read low 1.01 | locus YML120C, strain ndi1, active compounds read low 0.936 | locus YMR125W, strain sto1, active compounds read low 1.03 | locus YMR129W, active compounds read low 1.01 | locus YMR205C, strain PFK2, active compounds read low 1.01 | locus YMR231W, strain pep5, active compounds read low 1.01 | locus YNL071W, strain lat1, active compounds read low 0.942 | locus YNL183C, strain NPR1, active compounds read low 0.946 | locus YNL209W, strain ssb2, active compounds read low 0.993 | locus YNL322C, strain KRE1 (second series), active compounds read low 1 | locus YNR049C, strain mso1, active compounds read low 1.01 | locus YOR070C, strain gyp1, active compounds read low 1 | locus YOR080W, strain dia2, active compounds read low 1.01 | locus YOR083W, strain WHI5, active compounds read low 0.978 | locus YOR231W, strain MKK1, active compounds read low 1.03 | locus YOR265W, strain rbl2, active compounds read low 1 | locus YOR270C, strain vph1, active compounds read low 0.977 | locus YOR290C, strain snf2, active compounds read low 0.991 | locus YPL051W, strain arl3, active compounds read low 0.949 | locus YPL078C, strain atp4, active compounds read low 1 | locus YPL106C, strain sse1, active compounds read low 0.95 | locus YPL240C, strain hsp82, active compounds read low 1.02 | locus YPL256C, strain CLN2, active compounds read low 1.01
active: locus YEL003W, strain gim4, active compounds read low 0.732 | locus YLR221C, strain rsa3, active compounds read low 0.907 | locus YLR357W, strain rsc2, active compounds read low 0.787 | locus YMR058W, strain fet3, active compounds read low 0.879 | locus YNL248C, strain rpa49, active compounds read low 0.796 | locus YOR001W, strain rrp6, active compounds read low 0.89 | locus YOR106W, strain vam3, active compounds read low 0.849
